A selection: hits, their analogues and other compounds. The true share with any hit is near 3.3%.
697 NFkB inh: inhibitors of PMA/ionomycin-induced NF-kB reporter, 697 cells, primary screen, B-cell NF-kB inhibitor project, cell-based, luminescence, uHTS; 697 B-cell NF-kB luciferase reporter, 16 h; inhibition, % at 4 µM; 0.33% of 330,000 active; AID 435022, 2010; in the data active means inhibition above about 35%
Jurkat NFkB inh: inhibitors of induced NF-kB luciferase reporter, primary screen, TCR NF-kB activation inhibitor project, cell-based, luminescence, uHTS; Jurkat, PMA/ionomycin-induced NF-kB luciferase reporter; inhibition, % at 4 µM; 0.53% of 330,000 active; in the data active means inhibition above about 50%
Gli-Sufu antag: Gli-Sufu pathway antagonists, primary screen, luciferase luminescence, Sufu-KO-LIGHT cells, uHTS; 0.74% of 340,000 active; inhibition, % at 5 µM; Sufu-KO-LIGHT fibroblasts, Gli luciferase reporter luminescence;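 active means inhibition above about 55%, limit read from the data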;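 further: 0% = DMSO-treated cells and 100% = wells with medium but no cells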
SMARCA2 activ: SMARCA2 (BRM) function activators, primary screen, cell-based, luminescence, high throughput | MG213 cells, MMTV-luciferase reporter, dexamethasone, overnight | activation, % at 9.1 µM | 1% of 370,000 active | AID 652017, 2013; in the data active means activation above about 7.8%;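 further: 0% = vehicle wells and 100% = reference activator wells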
esBAF inh: Bmi1 luciferase reporter increase in mESCs, primary screen, esBAF inhibitor project, mouse ES cells, Bmi1 luciferase knock-in, single point | 24 h; 100% = twice the neutral-well signal | reporter increase, % at 12.5 µM | 2% of 350,000 active | AID 602393, 2012; in the data active means activation above about 40%;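 further: 0% = median of the plate's neutral control wells and 100% = double that signal; a rise in the Bmi1 reporter signal indicates esBAF inhibition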
SMARCA2 act conf: SMARCA2 (BRM) function activators, confirmation, cell-based, luminescence, triplicate. shares compounds with SMARCA2 activ. MG213 cells, MMTV-luciferase with dexamethasone, overnight; MG213 cells expressing E1A, Rb sequestered; DMSO wells 0%, reference activator 100%. activation, % at 9.1 µM. 30% of 3,500 active. AID 652260, 2013;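 active means activation above its plate's cutoff, the mean activation of tested wells plus 3 SD, cut at about 7.9% in these data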
VP16 Luc act: GAL4-VP16 luciferase reporter activation, counter-screen for SMARCA2 (BRM) activator project, cell-based, pG5luc, luminescence, high throughput. shares compounds with SMARCA2 activ. HEK293 GAL4-VP16 pG5luc reporter; scaled: DMSO wells 0%, SAHA wells 100%. activation, % at 9.1 µM. 41% of 3,500 active. AID 686939, 2013;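 active means activation above the solvent-only control well mean plus 3 SD, averaged across control plates, cut at about 5.2% in these data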
* marks the source's active call; other numbers are inactive results.

`Nc1nc(CN2CCN(Cc3ccccc3)CC2)nc(Nc2ccc3c(c2)OCCO3)n1` gave 697 NFkB inh -1.3, Jurkat NFkB inh 0.1, Gli-Sufu antag 5.8, SMARCA2 activ 9.2*, SMARCA2 act conf 26.4* and VP16 Luc act 1.4.
Cn1c(=O)cc(SCC(=O)NCCC2=CCCCC2)c2ccc(Cl)cc21 was read as 697 NFkB inh 11.9, Jurkat NFkB inh 3.0, Gli-Sufu antag 2.5, SMARCA2 activ 8.3*, SMARCA2 act conf 4.6 and VP16 Luc act 2.1.
Screening COC(=O)c1sc(-c2ccccc2)cc1NC(=O)C1CC1 returned 697 NFkB inh -1.1, Jurkat NFkB inh 0.5, Gli-Sufu antag 0.8, SMARCA2 activ 8.9*, SMARCA2 act conf -4.5 and VP16 Luc act 2.1.
Screening CO[C@@H]1CN(C)C(=O)c2cc(NC(=O)C3CCOCC3)ccc2OC[C@H](C)N(Cc2nccs2)C[C@@H]1C returned esBAF inh 2.6.
For COc1ccc(C(=O)c2c3ccccc3[n+]([O-])n2CCCN)cc1 the results were 697 NFkB inh -37.4, Jurkat NFkB inh -12.7, Gli-Sufu antag -2.6, SMARCA2 activ 0.3 and esBAF inh 29.0.
`Brc1ccc(Cn2c(-c3ccc(Br)o3)nc3ccccc32)o1` gave Gli-Sufu antag 2.1, SMARCA2 activ 11.9*, SMARCA2 act conf 8.1* and VP16 Luc act 1.8.
Screening C[C@H]1CN([C@@H](C)CO)C(=O)c2ccccc2-c2ccccc2CO[C@@H]1CN(C)S(=O)(=O)c1cccs1 returned esBAF inh -2.2.
For CCCC(=O)Nc1ccc2c(c1)C(=O)N(C)[C@@H]1CC[C@H](CC(=O)NCCc3ccncc3)O[C@H]1CO2 the results were esBAF inh -2.7.
Screening COc1cc(C(=O)N2CC(=O)Nc3ccccc32)cc(OC)c1OC returned SMARCA2 activ 9.2*, esBAF inh 2.4, SMARCA2 act conf -0.5 and VP16 Luc act 0.2.
For Cc1onc(-c2ccccc2Cl)c1C(=O)NC(=S)Nc1ccc(C(C)(C)C)cc1 the results were 697 NFkB inh 15.3, Jurkat NFkB inh 10.7, Gli-Sufu antag 45.8, SMARCA2 activ 10.6*, SMARCA2 act conf 3.2 and VP16 Luc act -0.5.
Cc1cc(C)cc(NC(=O)CCc2nc3sc4c(c3c(=O)[nH]2)CCCC4)c1 was read as 697 NFkB inh 31.9, Jurkat NFkB inh 11.6, Gli-Sufu antag -58.6, SMARCA2 activ 24.2*, esBAF inh 1.6, SMARCA2 act conf 28.0* and VP16 Luc act 1.1.
Screening COc1ccc2c(c1)oc(=O)c1cc(OC)ccc12 returned 697 NFkB inh -76.4, Jurkat NFkB inh -78.0, Gli-Sufu antag -89.9, SMARCA2 activ 9.1*, esBAF inh 78.9*, SMARCA2 act conf 19.8* and VP16 Luc act 6.5*.
Screening N#Cc1cccnc1N1CCN(C(=O)c2cccc3c2C(=O)c2ccc(Cl)cc2S3(=O)=O)CC1 returned 697 NFkB inh 19.0, Jurkat NFkB inh 3.5, Gli-Sufu antag -11.6, SMARCA2 activ 13.5*, esBAF inh 0.4, SMARCA2 act conf 13.7* and VP16 Luc act 2.5.
For CCC1CSC(=Nc2ccc(C)cc2)N1C(=O)CN1C(=O)NC2(CCCC2)C1=O (configuration not stated) the results were 697 NFkB inh -72.0, Jurkat NFkB inh -104.6, Gli-Sufu antag -81.7, SMARCA2 activ 9.7*, SMARCA2 act conf 11.2* and VP16 Luc act 8.2*.
Screening CN(CC(=O)Nc1ccccc1Cl)C(=O)c1cc2c(s1)CCCCC2 returned Gli-Sufu antag 8.0, SMARCA2 activ -1.8 and esBAF inh 2.1.
`CC(C)OC(=O)c1ccc2nc3ccccc3nc2c1` gave 697 NFkB inh -177.4, Jurkat NFkB inh -124.5, Gli-Sufu antag -147.4, SMARCA2 activ 4.7 and esBAF inh -3.6.
For C[C@H](CO)N1C[C@H](C)[C@@H](CN(C)C(=O)c2cccnc2)Oc2ncc(-c3ccc(C#N)cc3)cc2C1=O the results were esBAF inh -10.1.
For C[C@@H]1CN([C@@H](C)CO)C(=O)c2cc(NC(=O)C3CCCCC3)ccc2O[C@H]1CN(C)Cc1ccc(C(=O)O)cc1 the results were esBAF inh -0.9.
For COc1ccc(C2CC(=O)N(C)c3ccccc3S2)cc1OC (configuration not stated) the results were 697 NFkB inh 1.2, Jurkat NFkB inh -0.2, Gli-Sufu antag -49.6, SMARCA2 activ 10.3*, esBAF inh 28.4, SMARCA2 act conf 11.9* and VP16 Luc act 9.6*.
For N/C(=N\OC(=O)c1ccc2c(c1)OCO2)c1cccc([N+](=O)[O-])c1 the results were 697 NFkB inh -38.0, Jurkat NFkB inh -61.6, Gli-Sufu antag -52.2, SMARCA2 activ 9.9*, SMARCA2 act conf 12.4* and VP16 Luc act 9.4*.
O=C(Cn1cnc2ccccc2c1=O)Nc1ccc2c(c1)OCCO2 was read as 697 NFkB inh -77.7, Jurkat NFkB inh -105.0, Gli-Sufu antag -16.4, SMARCA2 activ 8.0*, esBAF inh inconclusive, SMARCA2 act conf 6.2 and VP16 Luc act 11.8*.
Screening Cc1ccc(SCCNC(=S)Nc2ccccc2)cc1 returned 697 NFkB inh 19.0, Jurkat NFkB inh 5.8, Gli-Sufu antag -5.6, SMARCA2 activ 8.8*, esBAF inh 3.8, SMARCA2 act conf -4.6 and VP16 Luc act -0.2.
For Cc1ccnc(NC(=O)c2ccc(Br)s2)c1 the results were 697 NFkB inh -146.1, Jurkat NFkB inh -124.5, Gli-Sufu antag -67.1, SMARCA2 activ 0.1 and esBAF inh 0.0.
`Cc1cccc(CNC(=O)c2cc(S(=O)(=O)N3CCOCC3)cn2C)c1` gave 697 NFkB inh 13.0, Jurkat NFkB inh 3.3, Gli-Sufu antag -18.4, SMARCA2 activ 13.6*, esBAF inh -5.1, SMARCA2 act conf 2.0 and VP16 Luc act 0.7.
Screening COc1ccc2oc(-c3ccccc3)cc(=O)c2c1 returned SMARCA2 activ 4.6 and esBAF inh -43.0.
CC(C)NC(=O)Nc1ccc2c(c1)C(=O)N([C@H](C)CO)C[C@H](C)[C@H](CN(C)C(=O)c1ccccc1)OCCCC[C@H](C)O2 was read as esBAF inh 4.9.

Assay outcomes deposited in PubChem BioAssay by several laboratories.
